Results taken from PubChem BioAssay (NCI).
Compounds without any hit were thinned out: in the full panel of roughly 83,000, 20% have a hit.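 Negative percent growth values reflect cell death: -40 means 40% of the cells present at the start died, and -100 means all died.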 Values without a mark were called inactive. The source made the active and inactive calls. The calls were made as follows: active = growth percent below 10; inactive = the rest.

How the values were obtained:
Experiment in all cases: NCI-60 one-dose screen, 48 h (100 = growth as untreated, 0 = no growth, -100 = all killed)
Details in all cases: 10 µM unless noted
[1] = system: DU-145 prostate
[2] = system: K-562 leukemia
[3] = system: MALME-3M melanoma
[4] = system: MDA-MB-231 breast
[5] = system: SF-268 CNS
[6] = system: SF-295 CNS
[7] = system: SF-539 CNS
[8] = system: UACC-257 melanoma
[9] = system: M14 melanoma
[10] = system: HCT-15 colon
[11] = system: HT29 colon
[12] = system: SNB-75 CNS
[13] = system: SNB-19 CNS
[14] = system: U251 CNS
[15] = system: PC-3 prostate
[16] = system: SK-MEL-5 melanoma
[17] = system: UACC-62 melanoma
[18] = system: LOX IMVI melanoma
[19] = system: SK-MEL-28 melanoma
[20] = system: RXF 393 renal

Compound	growth [1]	growth [2] [%]	growth [3] [%]	growth [4]	growth [5] [%]	growth [6]	growth [7]	growth [8]	growth [9]	growth [10]	growth [11]	growth [12]	growth [13] [%]	growth [14]	growth [15] [%]	growth [16]	growth [17] [%]	growth [18] [%]	growth [19] [%]	growth [20]
Cc1cc2nc3c(=O)[nH]c(=O)nc-3n(CC=O)c2cc1C	116%	96	112	106%	99.5	92.2%	93.6%	159%	109%	106%	102%	89.3%	99.8	103%	122	98.6%	92.2	101	117	–
O=C1OCC2=C1C(c1cccc(Br)c1)c1cc3c(cc1N2CCO)OCCO3 (stereo not given)	-30.9% (active)	17.5	–	-21.5% (active)	19	-4.99% (active)	0.257% (active)	49%	14.6%	13.9%	2.11% (active)	28.5%	31.6	6.01% (active)	25.4	1.61% (active)	27.3	23.5	–	38.2%
Cc1cc(C#Cc2ccccc2)ccc1-n1c(/C=C/c2ccc(F)cc2)nc2ccccc2c1=O	98.5%	48.5	–	75.9%	86.4	–	102%	86.7%	81.2%	69.8%	59.3%	86.5%	88.5	82%	18.2	36.8%	55.1	71.2	94.4	99.1%
NC(N)=N/N=C\c1cccc(OCc2ccccc2)c1	101%	27.1	85.8	76%	–	85.1%	77.5%	70.8%	59.7%	45%	1.4% (active)	63.8%	83.2	23.3%	71.5	33%	84.9	51	86	62.1%
COc1cc2c(cc1OC)C(=O)OC2	109%	118	124	102%	100	102%	97%	13.3%	119%	119%	109%	78.7%	113	106%	125	99.4%	97.6	109	147	–
COc1ccc(C2C3=C(COC3=O)N(CCO)c3cc(OC)c(OC)cc32)cc1 (stereo not given)	113%	82.5	–	112%	101	110%	105%	116%	108%	98.9%	95.1%	93.3%	–	101%	106	100%	107	101	115	114%
NC(N)=N/N=C\c1ccc(OCc2ccccc2)cc1	87.4%	36	91.5	66.1%	–	99%	87.7%	90.4%	81.5%	35.7%	16.6%	43.9%	70.9	45.7%	70.7	-13% (active)	78.2	59.6	87.8	-3.77% (active)
COc1ccc2c(c1)N(CCO)C1=C(C(=O)OC1)C2c1cccc(Br)c1 (stereo not given)	-27.2% (active)	13.6	–	-10.6% (active)	25	-19.4% (active)	-6.97% (active)	60%	8.81% (active)	7.92% (active)	-9.38% (active)	29.2%	35.4	14%	26.2	2.15% (active)	25	22.2	58.6	44.4%
N[C@@H](CO)C(=O)O	101%	110	–	93.4%	95.1	–	113%	104%	107%	109%	109%	93.3%	105	102%	96.8	104%	91.9	130	–	108%
CC1=NN(c2cccc(S(N)(=O)=O)c2)C(=O)C1	100%	99.4	89.9	97.1%	91.6	87.8%	91.5%	124%	95.3%	111%	104%	82.7%	90.4	101%	80.1	92.8%	89.7	96.3	111	–
CCc1ccc2c(c1)N(CCO)C1=C(C(=O)OC1)C2c1cccc(Br)c1 (stereo not given)	12%	14.8	–	34.9%	47.2	-19.3% (active)	-8.23% (active)	63.4%	10.8%	26.3%	3.88% (active)	2.55% (active)	37.9	24%	30.1	33.2%	35.5	42.2	–	10.9%
CC(=O)Nc1ccc(Cl)cc1Cl	111%	64.9	112	100%	97.4	83.8%	98.3%	124%	102%	118%	103%	91.2%	97.8	103%	308	95.7%	96.4	93.8	157	–
Cc1nc([C@H]2CC[C@H]3[C@@H]4CCC5=CC(=O)CC[C@]5(C)[C@H]4CC[C@]23C)cs1	99.7%	18	99.5	97.4%	91.7	46.1%	93.4%	39.2%	74.1%	75.2%	62.2%	104%	91.3	66%	19.6	24.7%	59.4	56.5	93.4	–
COc1cc(C2C=C(C)N=C3SC=NN32)cc(OC)c1OC (stereo not given)	115%	108	–	104%	111	107%	99.1%	94.8%	109%	106%	101%	105%	95.9	93.5%	72.7	103%	100	95.8	100	113%
O=C1OC(c2ccc(-c3ccccc3)cc2)=C/C1=C/c1c(Cl)cccc1Cl	96.3%	89.5	64	95.9%	96.7	–	102%	-33.6% (active)	105%	83.7%	101%	85.1%	105	102%	91.8	101%	85.5	103	101	–
COc1cc(OC)cc(-c2n/c(=C\c3c(O)[nH]c4ccc(Cl)cc34)cc3c2=Nc2ccccc2-3)c1	18.4%	28	–	64.5%	52.8	–	104%	108%	86%	84.2%	15.6%	93.7%	79.5	17.6%	69.3	92.9%	104	18.8	109	76.8%
O=C1OCC2=C1C(c1ccc(Cl)c(Cl)c1)c1cc3c(cc1N2CCO)CCC3 (stereo not given)	7.85% (active)	19.7	–	8.3% (active)	44.3	-9.42% (active)	-10.2% (active)	60.2%	12.1%	13.4%	3.94% (active)	18%	32.5	16%	25.5	30%	13.7	32.8	47.3	21%
